The full ranking holds about 33,000 sequences; the median of “E-score (-0.5 to 0.5)” is about -0.056, and the highest 2% start at about 0.38. Only a selection was taken, and the highest values are over-represented in it overall.
molecular target: Stb4 (UniProt P50104); experiment: PBM E-score (8-mer binding enrichment) (E-score (-0.5 to 0.5)); higher = stronger / more preferred TF binding; conditions: protein concentration: 200 nM; construct: GST-DNA-binding domain
How it was run: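 Full-length yeast transcription factors or their DNA-binding domains, GST-tagged and expressed with PURExpress, were applied at about 100-200 nM to universal all-10-mer Agilent arrays. These arrays had been made double-stranded by primer extension on fresh or once-stripped slides. Detection used fluorescent anti-GST, normalisation used masliner, and E-scores for ungapped eight-base words pooled with reverse complements came from the Universal PBM Analysis Suite.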

UniProt P50104, sequence (P50104 whole entry, the tested form may be a part): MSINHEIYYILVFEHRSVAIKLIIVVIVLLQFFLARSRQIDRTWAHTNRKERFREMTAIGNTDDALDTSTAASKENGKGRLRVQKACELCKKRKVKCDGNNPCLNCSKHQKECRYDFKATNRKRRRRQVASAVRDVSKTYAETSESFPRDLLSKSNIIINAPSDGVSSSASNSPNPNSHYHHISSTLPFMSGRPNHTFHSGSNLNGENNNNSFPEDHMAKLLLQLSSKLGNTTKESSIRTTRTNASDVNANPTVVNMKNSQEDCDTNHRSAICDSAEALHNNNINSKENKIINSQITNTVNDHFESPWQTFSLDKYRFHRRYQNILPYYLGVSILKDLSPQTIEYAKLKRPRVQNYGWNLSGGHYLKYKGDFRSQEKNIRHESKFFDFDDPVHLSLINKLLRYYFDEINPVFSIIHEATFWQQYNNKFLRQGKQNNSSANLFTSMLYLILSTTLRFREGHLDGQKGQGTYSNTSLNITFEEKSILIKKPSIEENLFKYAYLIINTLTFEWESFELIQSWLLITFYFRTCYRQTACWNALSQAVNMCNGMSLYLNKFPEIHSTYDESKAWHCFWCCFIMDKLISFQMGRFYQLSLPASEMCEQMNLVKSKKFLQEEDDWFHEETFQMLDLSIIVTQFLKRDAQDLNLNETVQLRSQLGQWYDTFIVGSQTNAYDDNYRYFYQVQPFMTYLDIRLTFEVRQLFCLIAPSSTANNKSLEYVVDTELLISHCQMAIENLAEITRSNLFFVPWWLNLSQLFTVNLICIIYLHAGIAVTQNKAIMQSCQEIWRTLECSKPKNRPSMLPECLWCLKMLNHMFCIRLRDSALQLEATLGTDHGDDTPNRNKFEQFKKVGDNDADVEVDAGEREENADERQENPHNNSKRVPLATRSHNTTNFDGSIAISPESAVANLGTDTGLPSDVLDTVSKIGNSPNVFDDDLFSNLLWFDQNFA

Sequence	PBM E-score
ATTATGGA	-0.154
CTCGAGCA	-0.0413
ACCGAGGC	0.302
AAATCGGG	0.317
AAGGACTC	0.127
ACCCCGAT	0.266
GACAGATC	0.0617
CTCGGAAG	0.48
CCGGAAAG	0.366
CGGACCCG	0.346
CGCGGATC	0.263
GATCTTGC	0.0905
CCACTCCA	-0.146
ATGGGATG	-0.0874
ACATATCT	-0.0348
CCCAATCC	0.0104
ACGGAAGA	0.349
CTTGCCGC	0.18
CGGAATTA	0.401
AGAGCTCT	-0.0781
AAGCCGAC	0.26
GCCCACGC	-0.168
CCGGATTA	0.319

Sequence	PBM E-score
ACCCGAGC	0.468
CCCTCGCC	-0.217
GCACCCGC	0.285
CGAACGAG	0.0473
AGTGCCGA	0.423
GATTCGGA	0.43
GGCCGGAA	0.371
CACAACGA	0.0887
CCCGGACC	0.26
CACTAAAC	-0.0976
CATCCGCC	0.4
ACCACCCT	-0.162
AACCGATA	0.227
CCTCCGAC	0.209
CGTCCCGC	0.248
CGAGCTAC	0.0965
CATCCGTC	0.308
CGGACAGA	0.129
CCGAAAAC	0.41
ATGGCTAA	-0.0251
GCCGACCA	0.207
CGACCCGC	0.173
AGGCAGTC	-0.144

Sequence	PBM E-score
CGGATAAA	0.465
AGAAGGAA	0.0573
CCGAGCTA	0.424
ATGTTCCG	0.448
ATGGGCTA	-0.084
ATCGGAAA	0.424
GCAAGTGA	-0.0836
ACTTCGCC	-0.0357
ATACCCGA	0.476
GAGAGACC	-0.122
CATCCGGA	0.406
ATCCGGCA	0.38
TCCCGGCA	0.298
CGCCGAGC	0.39
ACCACTAA	-0.0511
GCCGAAGC	0.385
TCAGAAGA	-0.217
CCGAGAAA	0.451
AACAACTT	-0.165
AAGAGGCA	-0.186
CCGACGGA	0.404
ATTTCCAA	0.0026
AAAGACAT	-0.14

Sequence	PBM E-score
GCCCCGAA	0.31
TATTCGCA	-0.147
AGTCGTAT	-0.147
CCTTGTGA	-0.0811
GCCCGGTA	0.263
CTTGCCGA	0.396
AGGAAGGA	-0.282
CCGAATCG	0.405
ATCGGGGA	0.243
GTTATCCA	0.0169
CCCGAGGG	0.404
CCACGGCG	-0.0429
CACCCTAA	-0.201
CGGTAGGA	0.136
AGTTCCGC	0.324
TTAGACAA	-0.0136
CGGGAATA	0.417
ACGAGAAG	-0.264
AGTGCCGG	0.301
CCAACTTC	-0.0561
